Screen size: about 1,200 compounds; about 170 (14%) were called active. The rule behind the calls is not given here. Only a sample is shown. Potency and affinity values are given separately.
Experiment: twin-arginine translocation blockade, bacterial reporter – cherry-pick, set 2, plate reader, dose response (AID 504941)
Conditions: E. coli Tat transport reporter; series mostly up to 38 µM

outcome, inactive:
Cc1nc2scc(-c3ccccc3)c2c(=O)n1/N=C/c1ccco1
Cc1ccc(-n2c3nc(=O)[nH]c(=O)c-3cc3c(C)nn(-c4ccccc4)c32)c(C)c1
COc1ccc(-c2noc(CSc3nnc(-c4ccncc4)n3-c3ccc(F)cc3)n2)cc1OC
CCCCc1c(O)nc(SCC(=O)c2ccccc2)[nH]c1=O
CCN(CC)CCCn1c(C)cc2c(c1=O)C(c1cccc(Cl)c1)C(C#N)=C(N)O2 (configuration not stated)
Cc1cc(Cl)ccc1NC(=O)CN1CCCC1
Cc1ccc(NC(=O)CN2CCN(c3ccccn3)CC2)c(Cl)c1
O=C(CCCn1c(=O)[nH]c2ccsc2c1=O)N1CCCCC1
CC(C)OC(=O)Cn1c(=O)oc2ccccc21
O=C(C1CC(=O)N(C2CCCC2)C1)N1CCN(c2ccc(F)cc2)CC1 (configuration not stated)
Nc1nc2ccc([N+](=O)[O-])c(N)c2s1
CCCn1c(=N)c(S(=O)(=O)c2ccc(F)cc2)cc2c(=O)n3cccc(C)c3nc21
CC(C)c1cc(C(N)=O)c(NC(=O)c2cccc(COc3ccc(Cl)cc3)c2)s1
CCn1nc(-c2ccccc2)c2nc3ccccc3nc21
C=C1CSc2nc(=O)c3c4c(sc3n21)CCCC4
COc1ccc(C(CNC(=O)c2cc(SC)ccc2Cl)N(C)C)cc1 (configuration not stated)
O=c1/c(=C/c2ccc(O)c([N+](=O)[O-])c2)sc2nc3ccccc3n12
CCn1cc(C(=O)O)c(=O)c2cc(F)c(N3CCN(C(=S)NC(=O)c4ccc(F)c(F)c4)CC3)cc21
Cc1ccnc(NC(c2cccnc2)c2ccc3cccnc3c2O)c1 (configuration not stated)
Oc1c(Br)cc(C2N=C(c3ccccc3)NO2)cc1Br (configuration not stated)
CCOC(=O)C1(c2nc(N)cs2)COC(=O)C1 (configuration not stated)
COc1ccccc1-c1ccc(=O)n(CC(=O)Nc2ccc(C(=O)N3CCCC3)cc2)n1
Nc1nc(NCC2CCCO2)nc(Nc2cccc(Cl)c2)c1[N+](=O)[O-] (configuration not stated)
O=C(c1ccccc1)N1CCN(c2nc3ccc([N+](=O)[O-])cc3s2)CC1
COc1ccc(CNC(=O)Cn2nnc(-c3ccc(NC(=O)C4CCCCC4)cc3)n2)cc1
O=C(NCc1cccs1)Nc1cccc(Cl)c1
Cc1ccc(NC(=O)c2ncn(CCCNCc3ccccn3)n2)cc1C
COc1ccc(CCNC(=O)CN2CCOc3ccccc32)cc1OC
COc1ccc(N2CCN(C3CC(=O)N(c4ccc5c(c4)OCCO5)C3=O)CC2)cc1 (configuration not stated)
Cc1ccc(O)c(C(=O)c2coc(=N)c(C(=O)NC(C)C)c2)c1
C=CCNc1ccccc1S(=O)(=O)NCc1ccccc1
O=C(Nc1ccc(Oc2ccccc2)nc1)C1CCCCN1Cc1ccc(OCCO)cc1 (configuration not stated)
CCOc1ccc(Nc2nc3c(c(=O)[nH]2)CCCC3)cc1
COc1ccc(/C=C/C(=O)Nc2ccccc2C(=O)O)cc1OC
NS(=O)(=O)c1ccc(CCNC(=O)Cc2ccc(S(=O)(=O)N3CCCC3)s2)cc1
CC1COc2c(N3CCN(C)CC3)c(F)cc3c(=O)c(C(=O)O)cn1c23 (configuration not stated)
CCn1cc(C(=O)O)c(=O)c2cc(F)c(N3CCN(C)CC3)cc21
O=C(NC(Cc1ccccc1)c1nc2ccccc2[nH]1)c1ccc(Cl)c([N+](=O)[O-])c1 (configuration not stated)
CCOC(=O)c1c(C)[nH]c(C(=O)N(C)Cc2cccc(OC)c2OC)c1C
COc1ccccc1NS(=O)(=O)c1cccc(N=C2N=C(N)c3ccccc32)c1
CC(=O)Nc1sc(NC(=O)c2ccccc2)nc1-c1cccs1
Cc1ccc(/C=N/NC(=O)c2ccc(Cn3cc([N+](=O)[O-])cn3)o2)cc1
O=C(NCc1cccnc1)C(=O)NCC1OCCN1S(=O)(=O)c1ccc(F)cc1 (configuration not stated)
COc1ccc(C(=O)OC(C)CN2CCN(C)CC2)cc1 (configuration not stated)
Cc1ccc(-n2c(O)c(C=Nc3ccccc3-c3n[nH]c(=S)[nH]c3=O)c3ccccc3c2=O)cc1C
COc1ccc(/C=C(/NC(=O)c2cccc([N+](=O)[O-])c2)C(=O)O)cc1
Cc1cc(NC(=O)c2ccc([N+](=O)[O-])cc2)n(C)n1
O=C(NC(=S)NNC(=O)c1ccccc1O)c1ccccc1
COCC(=O)Nc1nnc(Cc2ccc(OC)cc2)s1
CC(Oc1cccnc1[N+](=O)[O-])C(=O)N1CCc2ccccc21 (configuration not stated)
Cc1nc(-c2cccc(S(=O)(=O)N3CCOCC3)c2)cs1
COc1ccc(NC(=O)c2ccccc2[N+](=O)[O-])cc1OC
CCN(CC)S(=O)(=O)c1cc(NC(=O)c2ccc(-n3cncn3)c([N+](=O)[O-])c2)ccc1C
NC(=O)Cn1c(-c2nonc2N)nc2ccccc21
CCCC(=O)Nc1ccc(NC(=O)c2ccccn2)cn1
Cc1onc(-c2c(F)cccc2Cl)c1C(=O)Nc1sc2c(c1C#N)CCC(C(C)(C)C)C2 (configuration not stated)
Cc1onc(-c2ccccc2)c1C(=O)Nc1nc(-c2cc(F)ccc2F)cs1
Cc1ccccc1NC(=O)NCCN1C(=O)C2C3C=CC(C3)C2C1=O (configuration not stated)
CCOC(=O)c1ccccc1NC(=S)N1CC(C)CC(C)C1 (configuration not stated)
CCOC(=O)c1sc(Nc2nc3ccc(OC)cc3s2)cc1C
CCCn1c(N)c(C(=O)CSc2nnnn2-c2ccc(O)cc2)c(=O)n(C)c1=O
COC(=O)/C(=C/c1ccco1)NC(=O)c1ccccc1
O=C1OCCN1C(=O)[C@H]1[C@H](c2ccc(Cl)cc2)C(c2ccccc2)=NN1c1ccccc1
COc1cccc(-c2cc(=O)c3cc(NC(C)=O)ccc3[nH]2)c1
Cc1c(NC2=NC3(CCCCC3)Cc3ccccc32)c(=O)n(-c2ccccc2)n1C
O=C(Nc1cccc(NC(=O)c2cccnc2)c1)c1ccccc1
O=C1CN(S(=O)(=O)c2ccccc2C(F)(F)F)CCN1
CCCOc1cccc(C(=O)Nc2ccc(Br)cc2F)c1
COc1ccc(OC)c(NC(=O)c2cccnc2)c1
Cc1nn(-c2ccccc2)c(C)c1NC(=O)COC(=O)c1ccc(Cl)c(S(N)(=O)=O)c1
CNC(=S)N1CCN(c2c(F)cc3c(=O)c(C(=O)O)cn(C4CC4)c3c2OC)CC1C (configuration not stated)
COc1cc(C(=O)Oc2cc(C)cc(C)c2)cc(OC)c1OC
Cc1ccc(C2CC(c3ccccc3)n3ncnc3N2)cc1 (configuration not stated)
COc1cc(OC)cc(C(=O)NC2CC(C)(C)NC(C)(C)C2)c1
Cc1ccccc1NC(=O)CCN1CCN(CCO)CC1
CN(Cc1cn[nH]c1-c1ccc(-c2ccccc2)cc1)CC1CCOCC1
Cc1ccc(Cn2c(=O)oc3ccccc32)cc1
O=C(NCc1cccs1)c1cccnc1C(=O)O
COc1cc(/C=C(\C#N)c2nn(CCO)c(N)c2C#N)cc(OC)c1OC
CCN(CC(=O)NCc1ccc(F)cc1)CC(=O)Nc1ccc(S(=O)(=O)N2CCCC2)cc1
CC1CCN(C(=O)C2(NC(=O)Nc3cccc(F)c3)CCCCC2)CC1
O=C(CSc1nc2ccccc2c(=O)n1CCCN1CCOCC1)Nc1ccc2c(c1)OCO2
Cc1nc(SCc2nc3ccccc3[nH]2)c2oc3ccccc3c2n1
Nc1ccc(C(=O)Nc2nc3ccccc3s2)cc1
COCc1cc(C)n(CC(=O)NC(C)c2ccccc2)c(=O)c1C#N (configuration not stated)
COc1ccc(S(=O)(=O)Nc2nc3c(s2)CCCC3)cc1
CCCCOCC1CN(c2ccccc2)C(=O)CS1 (configuration not stated)
Cc1ccc(NC(=O)COC(=O)CCC(=O)c2cccs2)c(C)c1
Cc1ccc(C)c(NC(=O)CCN2CCc3ccccc3C2)c1
COc1ccc(N(CC(=O)NCc2ccc(Cl)cc2)S(=O)(=O)c2ccccc2[N+](=O)[O-])c(OC)c1
Cc1cc(C)nc(SC(C)C(=O)N/N=C/c2cccs2)n1 (configuration not stated)
Cc1ccc(C(=O)c2cnc3ccccc3c2-c2ccccc2)cc1
CC1=NCC(C)c2c1[nH]c1ccccc21 (configuration not stated)
Cc1cccc(/C=N/NC(=O)c2cc(C3CC3)nc3ccccc23)n1
O=C(NCc1ccccc1)C(=O)NCC1OCCN1S(=O)(=O)c1ccc([N+](=O)[O-])cc1 (configuration not stated)
Cc1noc(C)c1COC(=O)c1cccc(S(=O)(=O)N2CCOCC2)c1
C#CCOCCOCCOCCNc1nc(N2CCN(C(=O)Cn3cc(CC(C)O)nn3)CC2)nc(N2CCN(C(=O)[C@H](CCCCN)n3cc(CCCC)nn3)CC2)n1 (some centres not stated)
COc1cccc(-n2c(SCc3ccccn3)nc3c(c2=O)SCC3)c1
Cc1ccc2cccc(OCC(=O)N3CCc4ccccc43)c2n1
COc1ccc(CCNC(=O)/C=C/c2ccco2)cc1OC
COc1ccccc1N1CCN(c2nc(-c3ccccc3)cc(C(F)(F)F)n2)CC1
Cc1ccccc1OCC(=O)Nc1nnc(-c2ccncc2)s1
NC1C2CN(c3nc4c(cc3F)c(=O)c(C(=O)O)cn4-c3ccc(F)cc3F)CC12 (configuration not stated)
CSc1cccc(NC(=O)CN(C)S(=O)(=O)c2cnc[nH]2)c1
O=C(N/C(=C/c1ccccc1)C(=O)N1CCCCC1)c1ccc(Br)o1
COc1ccc(OC)c(C(=O)CSc2nnc(-c3cccs3)o2)c1
COc1cccc(NC(=O)c2ccc3c(SCC(=O)O)c4c(nc3c2)CCCC4)c1
CC(C)OC(=O)c1nn2c(C(F)(F)F)cc(-c3ccco3)nc2c1Cl
O=C(Nc1ccc(Br)cc1)C1CC(O)CN1C(=O)Oc1ccccc1 (configuration not stated)
CCOc1ccc(NC(C(=O)Nc2cccc(C(C)=O)c2)c2ccccc2)cc1 (configuration not stated)
O=C(NC1CC1)c1ccc(N2CCCCC2)c([N+](=O)[O-])c1
COc1cc2cc(CN(CCO)S(=O)(=O)c3ccccc3Cl)c(=O)[nH]c2cc1OC

Reference: PubChem BioAssay AID504941 (Broad Institute, 2011)
